VACV mCherry inh: inhibitors of vaccinia virus infection (mCherry reporter signal) | Vaccinia virus mCherry reporter infection, fluorescence | Potency, µM (doses to about 36.5 µM), inactives show at the highest dose activity change, negative = inhibition, hits mostly inhibitors | actives 0.63% (n = 310,000) | AID 720579; calls by dose curve; tested in A549 cells; also: nearly all actives have a fitted effect of over 35% in size
HCV inhibitor: inhibitors of hepatitis C virus infection. Huh7.5.1 HCVcc-Cre infection, luciferase reporter, 44 h. Potency, µM (highest dose often 41.8 µM), inactives show at the highest dose activity change, negative = inhibition, hits mostly inhibitors. actives 3.4% (n = 340,000); active = well fitted inhibition curve with a large enough effect; inconclusive = small, poorly fitted or top-dose-only effect, or another doubt; inactive = no such curve, though single readings can be large or run the other way
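Antiviral activity was scored by luciferase reporter output from cells infected with HCVcc-Cre (~0.5 moi) in presence of compound, 44 h infection period, cells seeded 1,000/well 4 h prior.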
Vaccinia Venus: inhibitors of vaccinia virus (Venus reporter); Vaccinia virus Venus reporter expression, fluorescence; Potency, µM (doses to about 36.5 µM), for inactives: at the highest dose activity change, negative = inhibition, actives largely listed as inhibitors; actives 0.46% (n = 330,000); calls by dose curve; tested in A549 cells; also: nearly all actives have a fitted effect of over 30% in size
Numbers without * were called inactive; i = inactive; ? = inconclusive; · = no result given; [ ] = dose if it differs, or a comment. In the library only some 3.3% were active in any assay of this set; here they are far more common. % is scaled to controls: 0 for no effect and ±100 for the full control effect; potency is read from the fitted curve at half-maximal effect.

SMILES | VACV mCherry inh | HCV inhibitor | Vaccinia Venus
Cc1c(C(=O)NCc2cccnc2)sc2nc(-c3ccc(F)cc3)cn12 | ? | 11.2µM* | ?
CCCSc1nsc(SCCC)c1C#N | · | 19.8% | -6.6%
Cc1c(C(=O)NCCCN2CCOCC2)sc2nc(-c3ccc(F)cc3)cn12 | -25.4% | 10µM* | -21.8%
Nc1nc(N2CCN(C(=O)c3ccco3)CC2)nc2ccc(Br)cc12 | · | 11.2µM* | ·
CN(C)c1ccc(/C=C/c2nc3ccccc3o2)cc1 | 24.5% | · | -17.6%
COc1ccccc1-c1ccnc(-n2ncc(C(=O)NCC3(N4CCOCC4)CCCC3)c2C)n1 | -14.1% | · | -9.9%
O=C(NNc1c(Cl)cc(Cl)cc1Cl)c1cccc([N+](=O)[O-])c1 | -28.3% | 10µM* | -7.2%
Cc1ccccc1C(=O)Nc1ccc(CN2CCOCC2)cc1 | · | 5.8% | ·
Cc1ccsc1C(=O)OC(C)C(=O)Nc1ccc(Cl)cn1 (stereo not drawn) | -18.3% | 2.9% | -13.9%
COc1ccc2oc(=O)c(-c3csc(-c4ccc(Br)cc4)n3)cc2c1 | -0.9% | · | 3.2%
Cc1ccnc2c1ccc1c(C)ccnc12 | · | 5.62µM* | ·
O=C(/C=C\c1ccco1)Nc1nc(-c2ccccc2)cs1 | -14.6% | 18.9% | -17.0%
Cn1nccc1C(=O)NC1CC(C)(C)Cc2c1cnn2-c1ccc(F)cc1 (stereo not drawn) | -12.7% | -5.1% | -16.4%
CCOC(=O)c1cc(-c2ccccc2)sc1NC(=O)C(C)OC(=O)c1cccc(S(=O)(=O)N(C)C)c1 (stereo not drawn) | i | ? | -9.3%
Cn1cc([N+](=O)[O-])c(C(=O)Nc2cc(Oc3ccccc3)cc([N+](=O)[O-])c2)n1 | 14.1µM* | ? | ?
C/C=C(/C)C(=O)O[C@@H]1c2c(ccc3ccc(=O)oc23)OC(C)(C)[C@@H]1OC(=O)/C(C)=C\C | -19.9% | 22.4µM* | -29.9%
Cc1cccc(-n2ncc3c2CCCC3NC(=O)c2cccs2)c1C (stereo not drawn) | ? | · | -24.6%
CCc1cccc2c1NC(=O)C21N2CCCC2C(C(=O)c2ccc3ccccc3c2)C12C(=O)Nc1ccccc12 (stereo not drawn) | -15.9% | ? | -14.7%
CCOC(=O)C(Cc1c[nH]c2ccccc12)NC(=O)COc1ccc(Cl)c(C)c1 (stereo not drawn) | -3.2% | · | -3.7%
O=C(/C=C/c1ccccc1)c1ccc(NC2=NCCCS2)cc1 | -8.1% | -3.1% | -24.1%
C=CCNC(=S)Nc1ccc(OC(F)F)c(Cl)c1 | -20.4% | 11.2µM* | -8.7%
COc1cc(C(=S)N2CCN(C(c3ccccc3)c3ccccc3)CC2)cc(OC)c1O | · | 11.2µM* | ·
O=c1oc(C2(O)CCCCC2)cc2ccc(/C=C/c3ccc(F)cc3)cc12 | -7.3% | ? | -24.8%
Cc1ccc(C(C)C)c(OCCNCc2ccccc2)c1 | · | -4.3% | ·
COc1cc([N+](=O)[O-])ccc1NC(=O)Nc1ccc2c(c1)OCCO2 | -16.1% | 7.08µM* | -14.4%
SMILES | VACV mCherry inh | HCV inhibitor | Vaccinia Venus
COC(=O)c1c(-c2cc(OC)cc(OC)c2)sc2ccc(OC)cc12 | -16.0% | 12.6µM* | -16.1%
COc1ccc(CC(=O)NCC2CCCN(Cc3ccccc3Cl)C2)cc1 (stereo not drawn) | · | -1.8% | ·
CC1CCN(CCCCOc2ccccc2Br)CC1 | i | ? | -3.7%
COc1cccc(NC(=O)CN2C(=O)NC(Cc3c[nH]c4ccccc34)C2=O)c1 (stereo not drawn) | -13.6% | -16.2% | -17.1%
COc1ccc2nc(NC(=O)c3ccoc3C)sc2c1 | -19.5% | 14.1µM* | -13.0%
Cc1csc(NC(=O)CSc2nnc(-c3ccccc3)o2)n1 | -2.7% | 25.4% | -12.9%
CC(NCC(=O)Nc1cc(S(=O)(=O)N2CCCCCC2)ccc1Cl)c1ccccc1 (stereo not drawn) | · | 12.6µM* | ·
COCC(C)N1CCC(n2nccc2NC(=O)c2ccccc2Cl)CC1 (stereo not drawn) | -7.9% | 30.0% | 3.6%
COc1ccc(CN2CCCC(n3cc(C(=O)N4CCCCC4)nn3)C2)c(OC)c1 (stereo not drawn) | -10.3% | · | 8.6%
COc1ccc(OC)c(NC(=O)CSc2nc(=O)n(CCN(C)C)c3c2CCC3)c1 | -9.2%[7.34 µM] | · | -2.4%[7.34 µM]
Cc1ccc(CNC(=O)c2oc3c(c2C)-c2nn(Cc4ccc(Cl)cc4)cc2CC3)cc1 | -28.6% | · | ?
Cc1ccc(-c2nc(S(=O)(=O)c3ccc(F)cc3)c(SCC(=O)NCC3CCCO3)o2)cc1 (stereo not drawn) | -6.8% | 2.4% | -2.3%
Cc1sc(NC(=O)c2ccc(Cl)s2)c(C(N)=O)c1C | · | -6.8% | ·
COc1ccc(CN(C(=O)c2cc3ccccc3oc2=O)C2CCS(=O)(=O)C2)cc1OC (stereo not drawn) | -7.4% | 7.7% | -6.5%
Brc1ccc2[nH]c3c(N4CCc5ccccc5C4)ncnc3c2c1 | · | 3.55µM* | ·
Cc1ccc2c(c1)S/C(=C/c1ccc[n+](CCO)c1)N2C | -18.3% | 1.58µM* | -15.5%
O=C1OCC(c2ccccc2)=C1c1ccccc1 | -14.3% | 0.6% | -7.6%
CC[C@H](CO)Nc1nc(Nc2cccc(Cl)c2)c2ncn(C(C)C)c2n1 | ? | ? | 10µM*
COc1ccc(NC(=O)c2cc(Br)ccc2Cl)c([N+](=O)[O-])c1 | -4.1% | -3.4% | -10.6%
Cc1ccc(NC(=O)CSc2nc3nccnc3c(=O)n2CCc2c[nH]c3ccccc23)cc1C | -11.8% | · | -11.7%
CCOC(=O)c1c(C)[nH]c(C)c1S(=O)(=O)N1CCC(C(=O)NCc2ccc(N(C)C)cc2)CC1 | -17.5% | · | -13.9%
C/C(=N/NS(=O)(=O)c1cccc([N+](=O)[O-])c1)c1ccncc1 | -4.2% | 2.0% | -14.8%

Compound activity (PubChem BioAssay)
